± gives the standard deviation of the averaged measurements.
Tests used:
Assay in all cases: relative enzymatic activity vs untreated control (fraction); higher = less inhibition
Settings in all cases: 100 µM; incubation time: 2 h at 37 C
DNA gyrase = test system: DNA gyrase
Experimental: (§1)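 In vitro enzymatic inhibition assays (ProFoldin kits) for 12 purified essential E. coli enzymes or complexes, each treated with 218 active antibacterial compounds at 100 µM for 2 h at 37°C. Read-outs were fluorescence or absorbance (phosphate detection, dye binding), converted to activity via standard curves and expressed relative to untreated DMSO controls.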

DNA helicase = DNA helicase (UniProt P0ACB1)
Sequence of DNA helicase (P0ACB1 whole entry): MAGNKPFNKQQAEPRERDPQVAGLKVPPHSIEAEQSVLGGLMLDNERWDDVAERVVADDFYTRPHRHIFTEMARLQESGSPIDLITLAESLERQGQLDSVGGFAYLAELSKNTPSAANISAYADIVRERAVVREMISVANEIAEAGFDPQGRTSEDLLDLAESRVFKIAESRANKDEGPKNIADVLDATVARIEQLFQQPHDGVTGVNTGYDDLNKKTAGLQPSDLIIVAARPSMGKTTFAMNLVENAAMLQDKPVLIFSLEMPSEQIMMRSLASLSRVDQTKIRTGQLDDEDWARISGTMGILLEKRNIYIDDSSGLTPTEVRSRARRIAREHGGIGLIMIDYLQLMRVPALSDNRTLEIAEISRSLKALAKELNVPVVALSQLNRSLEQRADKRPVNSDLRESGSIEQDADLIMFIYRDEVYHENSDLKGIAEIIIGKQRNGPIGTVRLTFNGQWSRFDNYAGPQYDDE
Experimental: as §1

DNA ligase = DNA ligase (UniProt B1XA82)
Sequence of DNA ligase (B1XA82 whole entry): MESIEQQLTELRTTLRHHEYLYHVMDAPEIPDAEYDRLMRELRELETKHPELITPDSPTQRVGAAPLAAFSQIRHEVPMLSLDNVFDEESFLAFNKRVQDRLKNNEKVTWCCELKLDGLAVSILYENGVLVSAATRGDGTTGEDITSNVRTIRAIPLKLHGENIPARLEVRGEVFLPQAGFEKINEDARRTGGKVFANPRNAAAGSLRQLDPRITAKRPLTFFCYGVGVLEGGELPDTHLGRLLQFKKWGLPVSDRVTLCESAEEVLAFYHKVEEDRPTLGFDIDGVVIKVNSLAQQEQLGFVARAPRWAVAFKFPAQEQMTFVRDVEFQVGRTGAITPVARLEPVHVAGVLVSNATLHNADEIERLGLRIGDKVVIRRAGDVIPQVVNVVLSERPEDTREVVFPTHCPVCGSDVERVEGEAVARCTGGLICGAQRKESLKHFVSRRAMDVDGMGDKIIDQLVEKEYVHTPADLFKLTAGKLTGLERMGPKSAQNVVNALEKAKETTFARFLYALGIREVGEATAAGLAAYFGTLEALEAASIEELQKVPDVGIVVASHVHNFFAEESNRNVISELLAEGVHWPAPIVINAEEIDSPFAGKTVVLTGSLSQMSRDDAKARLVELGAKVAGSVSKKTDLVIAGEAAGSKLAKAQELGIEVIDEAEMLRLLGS
Experimental: as §1

DNA polymerase = DNA polymerase (UniProt P10443)
Sequence of DNA polymerase (P10443 whole entry): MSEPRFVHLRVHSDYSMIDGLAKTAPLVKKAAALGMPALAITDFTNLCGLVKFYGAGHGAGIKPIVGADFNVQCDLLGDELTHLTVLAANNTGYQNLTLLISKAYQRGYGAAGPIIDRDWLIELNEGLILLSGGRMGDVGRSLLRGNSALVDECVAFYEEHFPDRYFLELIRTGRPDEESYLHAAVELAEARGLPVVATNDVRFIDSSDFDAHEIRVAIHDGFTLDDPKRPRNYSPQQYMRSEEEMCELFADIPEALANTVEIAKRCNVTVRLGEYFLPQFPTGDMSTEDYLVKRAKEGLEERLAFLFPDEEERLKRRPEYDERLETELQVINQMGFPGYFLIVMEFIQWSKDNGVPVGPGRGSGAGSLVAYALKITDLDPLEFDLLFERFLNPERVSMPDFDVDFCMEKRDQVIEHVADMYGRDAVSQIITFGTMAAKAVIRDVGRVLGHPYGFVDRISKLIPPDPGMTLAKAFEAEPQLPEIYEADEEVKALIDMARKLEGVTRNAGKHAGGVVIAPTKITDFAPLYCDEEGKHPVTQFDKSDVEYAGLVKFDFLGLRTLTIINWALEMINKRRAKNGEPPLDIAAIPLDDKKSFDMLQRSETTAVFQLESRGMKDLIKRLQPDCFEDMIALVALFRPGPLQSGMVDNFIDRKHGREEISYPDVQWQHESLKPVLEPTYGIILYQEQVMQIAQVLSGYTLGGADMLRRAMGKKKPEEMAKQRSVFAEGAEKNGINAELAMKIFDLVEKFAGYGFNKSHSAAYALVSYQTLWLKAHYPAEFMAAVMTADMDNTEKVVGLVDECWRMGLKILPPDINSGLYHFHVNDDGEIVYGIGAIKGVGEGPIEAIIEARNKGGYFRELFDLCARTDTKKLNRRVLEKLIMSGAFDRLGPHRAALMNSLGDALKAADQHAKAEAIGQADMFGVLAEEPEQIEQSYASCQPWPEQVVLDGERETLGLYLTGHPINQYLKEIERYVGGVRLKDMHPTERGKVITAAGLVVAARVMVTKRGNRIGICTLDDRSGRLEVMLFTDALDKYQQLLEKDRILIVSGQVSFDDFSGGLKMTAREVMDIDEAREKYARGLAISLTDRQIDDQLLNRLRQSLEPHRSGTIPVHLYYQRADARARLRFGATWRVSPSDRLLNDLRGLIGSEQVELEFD
Experimental: as §1

DNA primase = DNA primase (UniProt P0ABS7)
Sequence of DNA primase (P0ABS7 whole entry): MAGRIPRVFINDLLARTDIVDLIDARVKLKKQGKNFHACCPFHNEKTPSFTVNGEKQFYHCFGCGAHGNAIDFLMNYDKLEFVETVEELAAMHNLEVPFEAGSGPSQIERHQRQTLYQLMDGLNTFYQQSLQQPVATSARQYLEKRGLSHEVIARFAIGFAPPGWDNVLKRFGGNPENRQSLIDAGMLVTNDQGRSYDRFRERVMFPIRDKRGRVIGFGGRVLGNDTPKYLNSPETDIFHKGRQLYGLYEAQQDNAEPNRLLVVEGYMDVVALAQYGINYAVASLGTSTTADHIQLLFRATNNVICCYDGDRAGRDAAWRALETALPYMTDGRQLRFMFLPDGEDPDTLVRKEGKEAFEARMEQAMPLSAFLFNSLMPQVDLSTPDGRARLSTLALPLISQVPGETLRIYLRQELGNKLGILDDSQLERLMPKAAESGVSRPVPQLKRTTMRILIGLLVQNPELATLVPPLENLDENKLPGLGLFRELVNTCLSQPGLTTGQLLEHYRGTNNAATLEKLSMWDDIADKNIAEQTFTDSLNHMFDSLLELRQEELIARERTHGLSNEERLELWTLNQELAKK
Experimental: as §1

GlmU = GlmU (UniProt A7ZTU1)
Sequence of GlmU (A7ZTU1 whole entry, looked up): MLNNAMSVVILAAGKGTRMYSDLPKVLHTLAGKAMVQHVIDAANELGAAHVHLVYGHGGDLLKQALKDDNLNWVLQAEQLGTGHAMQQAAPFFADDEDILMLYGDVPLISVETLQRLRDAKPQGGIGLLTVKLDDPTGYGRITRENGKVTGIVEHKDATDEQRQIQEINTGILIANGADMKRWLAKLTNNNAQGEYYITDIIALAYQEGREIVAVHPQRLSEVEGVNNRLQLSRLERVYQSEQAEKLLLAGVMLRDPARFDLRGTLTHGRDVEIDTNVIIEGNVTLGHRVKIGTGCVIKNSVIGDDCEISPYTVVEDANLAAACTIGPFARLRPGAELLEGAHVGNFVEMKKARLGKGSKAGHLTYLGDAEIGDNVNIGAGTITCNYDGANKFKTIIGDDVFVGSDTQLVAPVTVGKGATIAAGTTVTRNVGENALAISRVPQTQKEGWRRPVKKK
Experimental: as §1

Guanlyate kinase = Guanlyate kinase (UniProt Q0TBG1)
Sequence of Guanlyate kinase (Q0TBG1 whole entry): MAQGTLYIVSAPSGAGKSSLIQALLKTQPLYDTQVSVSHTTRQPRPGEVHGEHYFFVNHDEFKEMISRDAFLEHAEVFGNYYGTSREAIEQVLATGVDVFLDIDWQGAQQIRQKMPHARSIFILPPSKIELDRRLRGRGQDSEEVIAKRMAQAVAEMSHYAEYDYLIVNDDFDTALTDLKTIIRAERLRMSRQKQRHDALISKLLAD
Experimental: as §1

MurA = MurA (UniProt Q3YX52)
Sequence of MurA (Q3YX52 whole entry): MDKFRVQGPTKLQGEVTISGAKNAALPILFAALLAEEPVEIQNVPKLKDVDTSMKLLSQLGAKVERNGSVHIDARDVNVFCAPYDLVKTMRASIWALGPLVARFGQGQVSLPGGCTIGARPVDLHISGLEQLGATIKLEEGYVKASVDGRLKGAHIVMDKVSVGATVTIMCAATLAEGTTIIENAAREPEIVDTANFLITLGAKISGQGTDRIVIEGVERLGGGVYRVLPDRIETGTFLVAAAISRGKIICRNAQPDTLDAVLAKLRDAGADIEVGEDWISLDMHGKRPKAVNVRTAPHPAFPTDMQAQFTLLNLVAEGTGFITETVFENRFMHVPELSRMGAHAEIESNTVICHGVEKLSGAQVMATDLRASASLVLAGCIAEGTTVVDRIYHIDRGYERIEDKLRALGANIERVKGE
Experimental: as §1

MurD = target: T1, MurD (UniProt P14900)
T1 sequence (whole entry): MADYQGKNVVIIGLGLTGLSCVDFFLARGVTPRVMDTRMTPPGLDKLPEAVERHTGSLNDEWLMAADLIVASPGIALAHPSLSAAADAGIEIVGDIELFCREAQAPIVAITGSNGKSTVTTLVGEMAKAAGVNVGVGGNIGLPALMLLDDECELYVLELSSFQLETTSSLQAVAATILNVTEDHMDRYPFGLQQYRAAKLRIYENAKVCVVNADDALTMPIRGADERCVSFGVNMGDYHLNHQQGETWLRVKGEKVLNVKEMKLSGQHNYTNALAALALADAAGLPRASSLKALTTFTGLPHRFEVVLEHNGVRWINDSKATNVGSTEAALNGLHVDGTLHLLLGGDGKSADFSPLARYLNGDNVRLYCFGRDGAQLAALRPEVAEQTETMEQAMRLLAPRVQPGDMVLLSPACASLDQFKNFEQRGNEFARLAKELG
Experimental: as §1

MurF = target: T2, MurF (UniProt P11880)
T2 sequence (whole entry): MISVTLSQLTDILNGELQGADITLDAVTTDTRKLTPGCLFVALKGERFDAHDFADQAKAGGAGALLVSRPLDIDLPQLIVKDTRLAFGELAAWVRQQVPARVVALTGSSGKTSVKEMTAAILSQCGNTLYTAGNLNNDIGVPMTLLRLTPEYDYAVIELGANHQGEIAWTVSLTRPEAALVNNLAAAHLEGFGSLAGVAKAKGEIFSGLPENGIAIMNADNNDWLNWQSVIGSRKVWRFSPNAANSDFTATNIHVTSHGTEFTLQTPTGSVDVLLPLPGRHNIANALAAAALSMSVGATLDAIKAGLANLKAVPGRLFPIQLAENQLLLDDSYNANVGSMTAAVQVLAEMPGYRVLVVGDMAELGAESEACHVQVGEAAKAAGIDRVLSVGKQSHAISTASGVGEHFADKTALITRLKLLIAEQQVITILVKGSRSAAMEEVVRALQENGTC
Experimental: as §1

RNA polymerase = test system: RNA polymerase
Experimental: as §1

Structure (SMILES) | relative enzymatic activity (DNA gyrase) | relative enzymatic activity (DNA helicase) | relative enzymatic activity (DNA ligase) | relative enzymatic activity (DNA polymerase) | relative enzymatic activity (DNA primase) | relative enzymatic activity (GlmU) | relative enzymatic activity (Guanlyate kinase) | relative enzymatic activity (MurA) | relative enzymatic activity (MurD) | relative enzymatic activity (MurF) | relative enzymatic activity (RNA polymerase)
CCC1OC(=O)C(C)C(OC2CC(C)(OC)C(O)C(C)O2)C(C)C(OC2OC(C)CC(N(C)C)C2O)C(C)(O)CC(C)CN(C)C(C)C(O)C1(C)O (stereo not drawn) | 1.09 ± 0.048 | 0.601 ± 0.15 | 1.06 ± 0.2 | 1.11 ± 0.15 | 0.712 ± 0.2 | 1.09 ± 0.14 | 1.04 ± 0.034 | 0.766 ± 0.061 | 0.572 ± 0.39 | 0.964 ± 0.17 | 0.843 ± 0.027
CN(C)c1ccc(O)c2c1C[C@@H]1C[C@@H]3[C@@H](N(C)C)C(=O)C(C(N)=O)=C(O)[C@]3(O)C(=O)[C@H]1C2=O | 0.00646 ± 0.0091 | 0.123 ± 0.0035 | 0.699 ± 0.021 | 0.021 ± 0.0081 | 0.424 ± 0.027 | 0.655 ± 0.21 | 0.152 ± 0.014 | 0.0751 ± 0.025 | 0.665 ± 0.43 | 1.21 ± 0.043 | 0.00236 ± 0.0021
CN(C)C1C(O)=C(C(N)=O)C(=O)C2(O)C(O)=C3C(=O)c4c(O)cccc4C(C)(O)C3CC12.Cl (stereo not drawn) | 0.904 ± 0.27 | 0.696 ± 0.28 | 1.03 ± 0.033 | 1.37 ± 0.52 | 0.711 ± 0.17 | 0.9683 ± 0.0011 | 1.05 ± 0.046 | 0.712 ± 0.038 | 0.627 ± 0.43 | 0.964 ± 0.2 | 0.857 ± 0.014
Cn1sccc1=O | 0.437 ± 0.62 | 0.607 ± 0.19 | 1 ± 0.053 | 1 ± 0.17 | 0.8591 ± 0.0028 | 0.622 ± 0.045 | 0.903 ± 0.084 | 0.0867 ± 0.0083 | 0.579 ± 0.4 | 0.968 ± 0.27 | 0.847 ± 0.097
Cc1cc(O)c(C(=O)NC(C(=O)NC2C(=O)N3C(C(=O)O)=C(CSc4nnnn4C)CSC23)c2ccc(O)cc2)cn1 (stereo not drawn) | 0.926 ± 0.39 | 0.805 ± 0.39 | 1.22 ± 0.41 | 1.34 ± 0.42 | 0.891 ± 0.028 | 0.962 ± 0.018 | 0.925 ± 0.044 | 0.346 ± 0.0056 | 0.601 ± 0.41 | 0.945 ± 0.24 | 0.862 ± 0.071
C=CC1=C(C(=O)O)N2C(=O)C(NC(=O)C(=NO)c3csc(N)n3)C2SC1 (stereo not drawn) | 0.393 ± 0.35 | 0.553 ± 0.15 | 1.19 ± 0.35 | 1.06 ± 0.12 | 0.8619 ± 0.0016 | 0.976 ± 0.068 | 0.917 ± 0.087 | 0.127 ± 0.04 | 0.596 ± 0.39 | 0.968 ± 0.27 | 0.768 ± 0.033
CC(C)(ON=C(C(=O)NC1C(=O)N2C(C(=O)[O-])=C(C[n+]3ccccc3)CSC12)c1csc(N)n1)C(=O)O (stereo not drawn) | 0.0358 ± 0.051 | 0.494 ± 0.12 | 1.08 ± 0.29 | 0.444 ± 0.021 | 0.593 ± 0.11 | 0.79 ± 0.019 | 0.876 ± 0.015 | 0.0456 ± 0.016 | 0.548 ± 0.37 | 0.924 ± 0.15 | 0.137 ± 0.0022
Cn1cc(-c2[nH]c3cc(NC(=O)[C@H](N)C4CCCCC4)cc4c3c2C=NNC4=O)cn1 | 0.0124 ± 0.018 | 0.0463 ± 0.061 | 0.703 ± 0.085 | 0.083 ± 0.099 | ≤ 0 | 0.899 ± 0.013 | 0.0166 ± 0.0039 | 0.348 ± 0.12 | 0.599 ± 0.43 | 1.13 ± 0.017 | 0.191 ± 0.029
CC[C@H](C)C[C@H](C)CCCCCCCCC(=O)N[C@H]1C[C@@H](O)[C@@H](NCCN)NC(=O)[C@@H]2[C@@H](O)CCN2C(=O)[C@H]([C@H](O)CCN)NC(=O)[C@H]([C@H](O)[C@@H](O)c2ccc(O)cc2)NC(=O)[C@@H]2C[C@@H](O)CN2C(=O)[C@H]([C@@H](C)O)NC1=O | 0.131 ± 0.067 | 0.0208 ± 0.022 | 0.699 ± 0.13 | 0.2437 ± 0.00079 | 0.766 ± 0.017 | 1.03 ± 0.013 | 1.09 ± 0.022 | 0.522 ± 0.47 | 0.706 ± 0.5 | 1.39 ± 0.62 | 0.408 ± 0.013
C[C@H]1COc2c(C3(N)CC3)c(F)cc3c(=O)c(C(=O)O)cn1c23 | 0.0356 ± 0.05 | 0.447 ± 0.079 | 0.801 ± 0.074 | 0.5 ± 0.7 | 0.8435 ± 0.0058 | 0.995 ± 0.012 | 0.991 ± 0.021 | 0.619 ± 0.16 | 0.578 ± 0.38 | 0.946 ± 0.25 | 0.861 ± 0.087
C[C@H]1c2cccc(O)c2C(=O)C2=C(O)[C@]3(O)C(=O)[C@@H](C(N)=O)C(=O)[C@@H](N(C)C)[C@@H]3[C@@H](O)[C@@H]21 | 0.782 ± 0.34 | 0.508 ± 0.05 | 0.954 ± 0.14 | 1.17 ± 0.29 | 0.8317 ± 0.0057 | 0.934 ± 0.018 | 0.958 ± 0.081 | 0.673 ± 0.19 | 0.601 ± 0.41 | 0.937 ± 0.26 | 0.882 ± 0.078
CN(C)[C@@H]1C(=O)[C@@H](C(N)=O)C(=O)[C@@]2(O)C(=O)[C@@H]3C(=O)c4c(O)c(NC(=O)CN5CCCC5)cc(F)c4C[C@H]3C[C@@H]12 | 0.0486 ± 0.069 | 0.103 ± 0.0053 | 0.94816 ± 9.1e-05 | 1.06 ± 0.31 | 0.456 ± 0.15 | 0.9445 ± 0.0056 | 0.347 ± 0.035 | 0.63 ± 0.26 | 0.632 ± 0.45 | 0.943 ± 0.19 | 0.118 ± 0.028
O=C(NC(CO)C(O)c1ccc([N+](=O)[O-])cc1)C(Cl)Cl (stereo not drawn) | 1.08 ± 0.086 | 0.453 ± 0.012 | 0.947 ± 0.19 | 1.34 ± 0.4 | 0.725 ± 0.2 | 0.972 ± 0.052 | 1.04 ± 0.047 | 0.8 ± 0.18 | 0.548 ± 0.34 | 0.96 ± 0.2 | 0.86 ± 0.028
C=CC1=C(C(=O)O)N2C(=O)[C@@H](NC(=O)/C(=N/O)c3csc(N)n3)[C@H]2SC1 | 0.0537 ± 0.076 | 0.371 ± 0.1 | 0.963 ± 0.1 | 1.16 ± 0.24 | 0.769 ± 0.027 | 1.004 ± 0.0086 | 0.947 ± 0.08 | 0.119 ± 0.015 | 0.599 ± 0.41 | 0.943 ± 0.22 | 0.785 ± 0.086
Cc1ccc(S(=O)(=O)O)cc1.NC1CCN(c2nc3c(cc2F)c(=O)c(C(=O)O)cn3-c2ccc(F)cc2F)C1.O (stereo not drawn) | 1.41 ± 0.49 | 0.509 ± 0.054 | 1.02 ± 0.043 | 1.15 ± 0.22 | 0.892 ± 0.035 | 0.991 ± 0.05 | 0.699 ± 0.11 | 0.644 ± 0.029 | 0.935 ± 0.86 | 1.01 ± 0.21 | 0.771 ± 0.031
CCN1CCN(C(=O)NC(C(=O)NC2C(=O)N3C(C(=O)O)=C(CSc4nnnn4C)CSC23)c2ccc(O)cc2)C(=O)C1=O (stereo not drawn) | 0.414 ± 0.27 | 0.636 ± 0.11 | 1.35 ± 0.11 | 1.23 ± 0.34 | 0.673 ± 0.16 | 1.09 ± 0.17 | 0.828 ± 0.076 | 0.0994 ± 0.0088 | 0.546 ± 0.35 | 0.965 ± 0.23 | 0.96 ± 0.2
COC1(NC(=O)C(C(=O)[O-])c2ccc(O)cc2)C(=O)N2C(C(=O)[O-])=C(CSc3nnnn3C)COC21.[Na+].[Na+] (stereo not drawn) | 1.04 ± 0.15 | 0.607 ± 0.17 | 1.25 ± 0.16 | 1.27 ± 0.34 | 0.693 ± 0.17 | 0.998 ± 0.085 | 1.02 ± 0.11 | 0.069 ± 0.017 | 0.584 ± 0.39 | 0.913 ± 0.23 | 0.848 ± 0.071
C[C@H]1[C@H](NC(=O)/C(=N\OC(C)(C)C(=O)O)c2csc(N)n2)C(=O)N1S(=O)(=O)O | 0.898 ± 0.25 | 0.534 ± 0.15 | 0.815 ± 0.086 | 1.23 ± 0.28 | 0.8444 ± 0.0011 | 1.04 ± 0.031 | 1.04 ± 0.021 | 0.47 ± 0.14 | 0.623 ± 0.45 | 1.13 ± 0.55 | 0.869 ± 0.072

— the supplement of paper PMC9446081
